Reference: PubChem BioAssay AID1259400 (National Center for Advancing Translational Sciences (NCATS), 2018)
Values joined by “and” are separate entries in the source; they are usually repeats but may differ in a detail not shown here. Equal entries are not always repeated. Among all 350,000 compounds or so, about 2,100 (0.6%) were called active. Inconclusive results (about 1%) are left out. What follows is part of a selection rich in actives, with near analogues and random picks from the rest. Unmarked numbers belong to inactive results.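 Rule for the calls: active = activity change of -60% or lower, but not beyond a set lower limit; inconclusive = change between -60% and -40%, or beyond the set limit; inactive = change above -40%.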

Each compound was assayed against Relaxin receptor 1 (Homo sapiens) (UniProt Q9HBX9) (assay: qHTS Assay for Antagonists of the Relaxin Receptor RXFP1). Conditions: HEK293-RXFP1, relaxin-stimulated cAMP HTRF, 30 min; at 57.5 µM; stronger effect = lower value.
% is set by controls: 0 for no effect and ±100 for the full control effect.

Sequence of Relaxin receptor 1 (Homo sapiens) (Q9HBX9 whole entry, looked up): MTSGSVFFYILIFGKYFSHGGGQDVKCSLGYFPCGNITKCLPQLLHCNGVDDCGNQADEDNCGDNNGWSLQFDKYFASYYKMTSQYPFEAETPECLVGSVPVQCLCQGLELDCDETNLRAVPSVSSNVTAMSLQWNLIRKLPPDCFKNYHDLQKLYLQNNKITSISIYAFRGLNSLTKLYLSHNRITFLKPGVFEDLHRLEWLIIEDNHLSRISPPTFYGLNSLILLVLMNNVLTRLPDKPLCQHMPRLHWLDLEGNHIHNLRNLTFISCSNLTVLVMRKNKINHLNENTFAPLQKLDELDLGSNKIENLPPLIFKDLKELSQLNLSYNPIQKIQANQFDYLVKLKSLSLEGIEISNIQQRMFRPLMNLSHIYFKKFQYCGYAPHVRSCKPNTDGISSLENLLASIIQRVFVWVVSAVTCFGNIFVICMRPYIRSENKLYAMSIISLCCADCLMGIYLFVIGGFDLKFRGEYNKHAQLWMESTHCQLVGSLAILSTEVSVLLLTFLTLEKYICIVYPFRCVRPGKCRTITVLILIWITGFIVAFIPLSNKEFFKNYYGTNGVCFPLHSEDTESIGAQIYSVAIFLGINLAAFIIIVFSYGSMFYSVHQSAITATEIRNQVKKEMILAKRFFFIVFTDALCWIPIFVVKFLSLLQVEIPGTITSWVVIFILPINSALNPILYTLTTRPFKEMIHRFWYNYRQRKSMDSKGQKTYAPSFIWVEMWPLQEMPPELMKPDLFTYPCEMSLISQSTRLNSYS

Row | Compound | activity change, negative = inhibition
1 | Cc1noc(/C=C/N(C)C)c1S(=O)(=O)N1CCCC(C(=O)Nc2cccc(F)c2)C1 (stereo unspecified) | -3.51%
2 | Cc1cc2c(cc3c(SCc4cccc(Cl)c4)nnc(C)n32)o1 | -4.3%
3 | Cc1ccccc1N/C(SCc1ccc(Cl)cc1)=C(/C#N)C(N)=O | -65.6% (active)
4 | Cc1cccc2sc(N(CCCN(C)C)C(=O)CCS(=O)(=O)c3ccccc3)nc12 | 10.5%
5 | Cc1ccc(CN2CCc3nc(N4CCN(C)CC4)ncc3C2)cc1 | -7.68%
6 | S=c1[nH]nc(-c2cc(-c3ccsc3)n[nH]2)n1-c1ccccc1 | -4.32%
7 | COCCCNC(=O)c1c(NC(=O)c2cc(=O)c3cc(C)c(C)cc3o2)sc2c1CCCC2 | -4.73%
8 | CCCc1c2oc(C(=O)O)cc(=O)c2cc2c(=O)cc(C(=O)O)n(CC)c12 | -5.22%
9 | CCN1CCC2(CC1)N=C(c1ccc(F)cc1)C(=S)N2C(=O)c1ccc(C)cc1 | 8.98%
10 | O=c1oc2ccccc2c(=O)c2ccccc12 | 10.6%
11 | O=S(=O)(NCCS(=O)(=O)N1CCN(c2ccccc2)CC1)c1ccc(Cl)cc1 | -36.9%
12 | COc1cc(/C=C/C(N)=O)cc(OC)c1OC | -9.25%
13 | CC(OC(=O)CN1C(=O)c2ccccc2C1=O)C(=O)c1ccccc1 (stereo unspecified) | 6.31%
14 | CCOc1ccc(-c2cc(C)n3nc(C(=O)Nc4ccc(C)c(C)c4)cc3n2)cc1 | -24%
15 | CCOc1ccc(-c2nc(N)ncc2-c2ccccc2OC)c(O)c1 | -16%
16 | COc1ccc(NC(=O)N2CCCC(c3nc(-c4ccc(F)cc4)no3)C2)cc1 (stereo unspecified) | 2.56%
17 | CCOC(=O)c1c(C)[nH]c(=S)c(C#N)c1-c1ccccc1 | -118% (active)
18 | CCCn1c2ccccc2c2cnn(CC(=O)N3CCCC(C(=O)OCC)C3)c(=O)c21 (stereo unspecified) | 3.38%
19 | O=C(c1ccc(F)cc1)N1CCCC(c2nc(-c3cccs3)no2)C1 (stereo unspecified) | 2.8%
20 | CCN(CCCNC(=O)CSc1cc(=O)n(C)c2cc(Cl)ccc12)c1cccc(C)c1 | 14%
21 | CCc1ccccc1NC(=O)c1sc2nc3c(cc2c1N)CN(Cc1ccccc1)CC3 | -0.166%
22 | CCc1cccc(C)c1Nc1c(-c2ccc(N(C)C)cc2)nc2ncccn12 | -15.1%

Row | Compound | activity change, negative = inhibition
23 | O=C(NCCN1CCOCC1)c1ccc(/C=C2\Sc3ccccc3N(Cc3ccc(F)cc3)C2=O)cc1 | -82.1% (active)
24 | CCOC(=O)c1[nH]c(C)c(CCC(=O)N2CCN(c3ccccc3)CC2)c1C | -8.52%
25 | O=C(NCCN1CCOCC1)c1ccc2c(c1)N(Cc1cccc(Cl)c1)C(=O)c1ccccc1S2(=O)=O | 2.8%
26 | CCOC(=O)c1c(C)oc2nc(C)nc(N3CCN(c4ccc(OC)cc4)CC3)c12 | -3.52%
27 | CC(C)(C)NCc1cc(Br)ccc1OC1CCCC1 | -6.03%
28 | CCCC(=O)O[C@]1(C(=O)COC(=O)CC)CC[C@@H]2[C@@H]3CCC4=CC(=O)CC[C@]4(C)[C@H]3[C@@H](O)C[C@@]21C | -16.1%
29 | Cc1cc(NC(=O)CSc2ncc(C(F)(F)F)cc2Cl)no1 | -64.7% (active)
30 | O=C1C=C(c2ccc(Cl)cc2)C(=O)N1Nc1ccccc1 | -62.4% (active)
31 | c1ccc(CCc2ccccn2)cc1 | -14.5%
32 | O=c1oc2ccccc2cc1-c1csc(Nc2ccc(O)cc2)n1 | -97% (active)
33 | Cc1cc(-c2n[nH]c(=S)n2/N=C/C(Br)=C/c2ccccc2)n[nH]1 | -5.02%
34 | CC(C)S(=O)(=O)c1oc(-c2ccc(F)cc2)nc1S(=O)(=O)c1ccc(F)cc1 | -89.7% (active)
35 | Cc1ccc(NC(=O)CCCn2c(=O)c3cccn3c3ccccc32)cc1Cl | -24.4%
36 | Cc1ccc(C2c3[nH]c4ccccc4c3CCN2C(=O)c2cccc(C)c2)cc1 (stereo unspecified) | -10.4%
37 | CCCCOc1ccc(Cn2c(=O)oc3ccc(C)cc32)cc1OC | -39.4%
38 | O=C1/C(=C/c2ccc(F)cc2)SC(=S)N1CCCC(=O)N1CCCCC1CCO (stereo unspecified) | -99.6% (active)
39 | O=C(CCC(=O)N1CC2CCCN2c2ccccc21)NCc1ccccc1Cl (stereo unspecified) | -15%
40 | NC(=O)COc1ccc(/C=N/NC(=O)C2CCCN2S(=O)(=O)c2ccc(Cl)cc2)cc1 (stereo unspecified) | -2.72%
41 | O=C(Cn1cc(-c2nnnn2-c2ccc(Cl)cc2)c(=O)c2ccccc21)c1ccccc1 | -98.5% (active)
42 | COc1ccc(CNC(=O)c2ccc(NC(=O)N3CC4CCCN4c4ccccc43)cc2)cc1 (stereo unspecified) | -9.24%
43 | COc1ccc(CNC(=O)CCn2cccc2)cc1 | -6.31%
44 | COC(=O)c1ccc(NCc2cc(O)ccc2O)cc1 | -28.1%

Row | Compound | activity change, negative = inhibition
45 | CCOC(=O)c1c(C)[nH]c(CCC(=O)NCCCN2CCN(c3cc(C)ccc3C)CC2)c1C | -33.7%
46 | CCc1nc2ccc(C(=O)N3CCN(c4cccc(Cl)c4)CC3)cc2nc1CC | -23.6% and -19.3%
47 | COc1ccc(C)cc1N(C)C(=O)c1c(C)oc2ncnc(N3CCOCC3)c12 | -0.158%
48 | CCCCNC(=O)c1cc(-c2ccc(Cl)c(Cl)c2)on1 | -6.36%
49 | COc1ccc(Cn2ccnc2SCC(=O)Nc2ccc3c(c2)OCO3)cc1 | -2.29%
50 | CCCCOc1ccc(CN2C(=O)C(=O)c3cc(Br)cc(C)c32)cc1OC | -71.4% (active)
51 | COc1ccc2c(c1)Cc1sc(NC(=O)c3ccccc3Br)nc1-2 | -16.9%
52 | COc1ccccc1C(=O)NCC(=O)OCC(=O)Nc1nnc(-c2ccccc2)o1 | -0.478%
53 | COC(=O)CSc1nnc(-c2cccnc2)o1 | 5.1%
54 | COC(=O)c1cc(Cl)c(NC(C)=O)cc1OC | -14.6%
55 | CCN1CCC(O)(/C=C/c2ccc(C)cc2)C(C(=O)/C=C/c2ccc(C)cc2)C1 (stereo unspecified) | -75.3% (active)
56 | CCOC(=O)c1ccc(NC(=O)c2c(NCc3cccs3)sc3c2CCCC3)cc1 | -24.5%
57 | CCOC(=O)c1ccc(NC(=O)c2nc(SCc3ccc(F)cc3)ncc2Cl)cc1 | 3.57%
58 | Cc1ccc(SCc2c(C(=O)N/N=C/c3cccnc3)nnn2-c2nonc2N)cc1 | -106% (active)
59 | O=C(CC1N=C2c3ccccc3N=C(SCc3ccc(F)cc3)N2C1=O)NCc1cccs1 (stereo unspecified) | -7.63%
60 | Cc1[nH]c2ccccc2c1C(=O)COC(=O)c1c(-c2ccccc2)noc1C | -27.9%
61 | CC(C)N=C1CCCC1C(=S)SSC(=S)C1CCCC1=NC(C)C (stereo unspecified) | -72.7% (active)
62 | O=C(c1ccco1)n1nc(-c2ccc(Cl)cc2)nc1NCc1ccccc1 | -6.49%
63 | Cc1nnc(C(=O)NC(C)(C)c2nc(C(=O)NCc3ccc(F)cc3)c(O)c(=O)n2C)o1 | -18.2%
64 | COC(=O)c1ccccc1NC(=O)C(Cc1ccccc1)N1Cc2ccccc2C1=O (stereo unspecified) | -13.9%
65 | C=CS(=O)c1sc(Cl)c(N2CCOCC2)c1[N+](=O)[O-] (stereo unspecified) | -60.3% (active)
66 | Cc1cccc(C)c1NC(=O)c1ccc(N)cc1 | 14.2%

Row | Compound | activity change, negative = inhibition
67 | COc1ccc(OC)c(CNC(=O)C2CCCN(c3nc4ccccc4o3)C2)c1 (stereo unspecified) | 24.2%
68 | CC1=C(c2ccc(C)cc2)S(=O)(=O)NC1=NCCCN1CCN(c2cc(C)ccc2C)CC1 | -13.1%
69 | COc1cc(/C=C2/C(=O)NN(c3ccc(F)cc3)C2=O)cc([N+](=O)[O-])c1O | -12.2%
70 | O=C(CCS(=O)(=O)c1cc(Br)cc2c1N(C(=O)C1CC1)CC2)Nc1ccc(Br)cc1F | 2.95%
71 | O=C(NNC(=O)C1CCN(c2ncccn2)CC1)c1ccccc1 | 0.68%
72 | CCOc1ccc(Nc2ncnc3scc(-c4ccc(OC)cc4)c23)cc1 | -16.5%
73 | CCN(C(=O)CN1C(=O)/C(=C/c2ccc(F)cc2)SC1=S)C1CCS(=O)(=O)C1 (stereo unspecified) | 5.31%
74 | Cc1ccc(-n2ncc3c(NCCCn4ccnc4)ncnc32)cc1Cl | -9.38%
75 | O=C(Nc1ccc(Oc2ccccc2)cc1)C1CCN(S(=O)(=O)c2ccc(Cl)cc2)CC1 | -26.7%
76 | CCOc1ccc(NC(=O)c2c(NCc3cccc(OC)c3OC)sc3c2CCC3)cc1 | -17.6%
77 | COc1ccc(C(=O)NC2CCCc3c2cnn3-c2cccc(C)c2C)c(OC)n1 (stereo unspecified) | -116% (active)
78 | CCOC(=O)c1ccc(NC(=O)c2c(NCc3cccc(OC)c3)sc3c2CCC3)cc1 | -35.6%
79 | O=C(CN1CCSc2ccccc21)N1CCN(c2ccccc2)CC1 | -6.69%
80 | COc1ccc(NC(=O)CSc2nccn2C2CCCC2)cc1OC | 6.9%
81 | CCOC(=O)c1c(C)oc2nc(C)nc(N(CC(C)C)CC(C)C)c12 | -27.5%
82 | O=[N+]([O-])/C=C/c1ccc2c(ccn2Cc2ccccc2)c1 | -93.7% (active)
83 | O=C(CSc1nnc(-c2ccncc2)o1)Nc1cccc(Cl)c1 | -1.48%
84 | O=C(Nc1ccccc1Cl)/C(Cl)=C(\Cl)S(=O)c1ccccc1 (stereo unspecified) | -106% (active)
85 | CC(=O)Oc1ccccc1C(=O)Nc1ncc([N+](=O)[O-])s1 | -60.7% (active)
86 | Cc1cccc(Nc2cc(C)nc(-n3nc(C)cc3C)n2)c1 | -6.69%
